According to PubChem BioAssay AID817 (Emory University Molecular Libraries Screening Center, 2007):
Hit rate of the full screen: of about 140,000 compounds, about 300 (0.21%) were called active.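 The calls were made as follows: active = z-score above 3 at both the 24 hr and the 30 hr optical density reads; inactive = the rest, inconclusive results apart.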 The sample as a whole holds a higher share of actives than the screen did.

Assay: restorers of sdo1-deficient yeast growth – S. cerevisiae, bone marrow failure model, primary screen (AID 817);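 also: z-score against mean and SD of all compound wells on the same plate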
Conditions: S. cerevisiae sdo1-depleted JHY4D growth rescue, at 10 µM, stronger effect = higher value, pdr5 snq2 efflux-pump mutant strain
[1] = OD600, measured here: growth rescue at 24 h

Compound	z-score (OD600 30 h)	z-score [1]
O=C(CCN1C(=O)c2ccccc2C1=O)C1=NN[C@@H]2C(=O)N(c3ccc(F)cc3)C(=O)[C@H]12	0.12 (inactive)	-0.42
O=C(NC(=S)NC1CCSC1=O)c1ccccc1F (stereo not drawn)	1.34 (inactive)	0.37
COC(=O)c1sccc1NC(=O)COc1ccc(Cl)cc1	-0.81 (inactive)	0.03
NC(=S)N/N=C/c1coc2cc(Cl)ccc2c1=O	-1.25 (inactive)	-1.16
O=C(/C=C/c1ccc(F)cc1)Nc1cccc(S(=O)(=O)Nc2cccc(C(F)(F)F)c2)c1	-0.39 (inactive)	-0.2
Cc1ccc(/C=N/NC(=O)CNC(=O)COc2ccccc2)o1	1.11 (inactive)	1.1
CCOC(=O)N1CCN(CC(=O)c2c(C)[nH]c3ccccc23)CC1	-0.21 (inactive)	-1.53
O=C(O)c1ccc(N=NN2CCOCC2)cc1	-0.02 (inactive)	-0.59
CN(C)C(=O)c1ccc2c(c1)C1C3CCC(C3)C1C(c1ccccc1)N2 (stereo not drawn)	-0.71 (inactive)	-0.66
C=CCn1c(SCc2ccc(Cl)c(Cl)c2)nnc1C(CO)NC(=O)c1ccc(OC)cc1 (stereo not drawn)	0.22 (inactive)	-0.41
COc1ccc2c(c1)C(SCC(=O)NCc1ccccc1)CC(C)(C)O2 (stereo not drawn)	-0.16 (inactive)	-0.58
O=C(NN1C(=O)C2C3C=CC(O3)C2C1=O)c1ccncc1 (stereo not drawn)	0.24 (inactive)	-0.88
CCc1nnc(NC(=O)[C@@H](NC(=O)c2cccc(C)c2)C(C)C)s1	0.02 (inactive)	-0.75
Cc1ccccc1C1=NC(C(F)(F)F)(C(F)(F)F)c2c(n(-c3ccc(F)cc3)c(=O)[nH]c2=O)N1	0.91 (inactive)	1.23
CCCCNC(=O)CSc1nc2ccc(NC(=O)CSc3nnc(N)s3)cc2s1	0.08 (inactive)	-0.52
CCOC(=O)CNC(=O)/C=C/c1c(Cl)cccc1Cl	-0.54 (inactive)	-0.72
COc1ccccc1-n1c(C)nc2cc(C(=O)NCc3ccc4c(c3)OCO4)ccc21	-0.72 (inactive)	-1.61
CCCC1OC23CCCCC2C(C#N)(C#N)C1(C#N)C(=N)O3 (stereo not drawn)	0.28 (inactive)	0.9
CSCC[C@H](NC(=O)OC(C)(C)C)C(=O)N/N=C/c1cc2ccc(C)cc2nc1Cl	-1.17 (inactive)	-0.96
O=C(COC(=O)/C=C/c1cccc(Cl)c1)NCCc1ccccc1	3.39 (active)	3.67
O=[N+]([O-])c1cccc(C2=NCCS2)c1	0.63 (inactive)	0.08
CCc1cccc(CC)c1NC(=S)NCc1ccc2[nH]c(C)cc2c1	-0.04 (inactive)	0.97
CC(C)(C)CC(C)(C)NCC(O)COCCOc1ccc(Br)cc1 (stereo not drawn)	-1.47 (inactive)	-1.24
CC(C)CC(CO)N1CCN(C(=O)c2ccc(Cl)cc2Cl)CCC1=O (stereo not drawn)	0.36 (inactive)	-0.56
O=C(/C=C/c1ccccc1[N+](=O)[O-])NCC1CCCO1 (stereo not drawn)	1.67 (inactive)	2.05
CC(NC(=O)COC(=O)C1CCN(S(=O)(=O)c2ccccc2C(F)(F)F)CC1)c1ccccc1 (stereo not drawn)	1.2 (inactive)	1.46
CCc1ccc(C2N3CC4([N+](=O)[O-])CN2CC([N+](=O)[O-])(C3)C4(C)C)cc1 (stereo not drawn)	1.48 (inactive)	1.35

Compound	z-score (OD600 30 h)	z-score [1]
FC(F)(F)c1cccc(N/N=C/c2ccccc2)c1	-1.78 (inactive)	-1.53
C[C@@H]1NC(=O)c2cc([N+](=O)[O-])cc(F)c2NCCC[C@@H](C(N)=O)NC(=O)[C@H](CC(N)=O)NC1=O	0.86 (inactive)	0.49
c1cncc(-c2nnc3n2C2(CCCCC2)Cc2ccccc2-3)c1	-0.05 (inactive)	-0.69
COc1ccc2c(Cl)c(-c3nnco3)sc2c1	-1.26 (inactive)	-0.79
Cc1c(Cl)cccc1NC(=O)Nc1ccc(C(=O)N2CCCC2)cc1	0.9 (inactive)	-0.18
O=C(c1ccc(S(=O)(=O)c2ccccc2)cc1)N1CCCCCC1	1.85 (inactive)	2.69
COc1ccc(CC(=O)Nc2cc(S(=O)(=O)N3CCCCC3)ccc2N2CCN(C)CC2)cc1	0.01 (inactive)	-0.4
COc1ccc(OCC(O)CNC(=O)Nc2ccc(Cl)cc2)cc1 (stereo not drawn)	0.9 (inactive)	0.68
COc1cc(CC(=O)N/N=C/c2ccccc2)c([N+](=O)[O-])cc1OC	0.66 (inactive)	0.79
COc1ccc(C(=O)NNS(=O)(=O)c2ccc(C)cc2)cc1	-0.36 (inactive)	-1.37
O=C(COC(=O)/C=C/c1nc2ccccc2s1)Nc1ccccc1Oc1ccccc1	-0.21 (inactive)	0.04
COc1ccc(/C(C)=N/NC(=O)CCC(=O)Nc2ccc(Cl)cc2Cl)c(OC)c1	5.63 (active)	5.64
Cn1cccc1/C=C1\SC(=S)N(NC(=O)c2ccc(Cl)cc2)C1=O	-1.05 (inactive)	-0.65
COc1ccc(-c2csc(NC(=O)COC(=O)c3ccc(Br)o3)n2)cc1	1.63 (inactive)	1.52
COc1cc(OC)c(-n2cc(-c3ccc(Cl)cc3)[nH]c2=O)cc1Cl	0.21 (inactive)	1.29
COc1ccccc1OCc1ccc(C(=O)N2CCN(C)CC2)o1	0.86 (inactive)	0.24
COc1ccc(-c2nnco2)cc1OC	12.4 (active)	7.83
O=C(Nc1ccccc1Cl)c1ccccc1S(=O)(=O)c1ccccc1[N+](=O)[O-]	0.14 (inactive)	0.15
COc1ccc(C(=O)CSc2nnc(NC(=O)C3CC(=O)N(c4cccc(OC)c4)C3)s2)cc1 (stereo not drawn)	-0.16 (inactive)	0.63
O=C1NC(c2ccccc2)CCC1(Cl)Cl (stereo not drawn)	0.83 (inactive)	-0.01
CCC(=O)Nc1nc(OC)cc(OC)n1	0.5 (inactive)	-0.32
CCOc1cccc(OCCCOc2cccc3cccnc23)c1	-1.11 (inactive)	-0.59
C=CCOc1c(Br)cc(/C=N\n2nnnc2N)cc1OC	0.16 (inactive)	0.27
CCOC(=O)c1c(NC(=S)Nc2ccccc2C)sc2c1CCC2	-0.66 (inactive)	0.75
CCOC(=O)C1CCN(C(=O)c2ccccc2N(C)S(=O)(=O)c2ccccc2)CC1	0.01 (inactive)	-0.21
COc1ccc2c(CN3CCN(S(=O)(=O)c4cccs4)CC3)cc(=O)oc2c1	-1.29 (inactive)	-1.27
O=S(=O)(/N=C(/Nc1ccccn1)c1ccccc1)c1ccc(Cl)cc1	5.14 (active)	4.98

Compound	z-score (OD600 30 h)	z-score [1]
Cc1nc(CC(=O)NNS(=O)(=O)c2ccc(F)c(Cl)c2)cs1	-0.8 (inactive)	-1.4
CC(C)=C(NC(=O)c1ccccc1)C(=O)N/N=C(\C)c1ccccc1O	1.49 (inactive)	2.26
COC(=O)c1onc(-c2c(OC)cc(OC)cc2OC)c1C(=O)OC	0.49 (inactive)	0.26
CCOc1ccc(C(=O)NC(=S)Nc2ccc(NC(=O)C(C)C)cc2)cc1[N+](=O)[O-]	-0.64 (inactive)	0.38
Cc1[nH]c2ccccc2c1C(=O)COC(=O)C(C)C	0.17 (inactive)	-0.5
O=C(COC(=O)c1cc(=O)[nH]c2ccccc12)Nc1nc(-c2cccc(Br)c2)cs1	-0.47 (inactive)	-0.07
C=CCN1C(=O)C(Cc2ccc(OCC)cc2)SC1=Nc1ccc(C(=O)O)cc1 (stereo not drawn)	-0.13 (inactive)	-0.75
COc1ccc(/C=C/C(=O)OCC(=O)NCc2cccs2)cc1OC	1.04 (inactive)	0.67
Cc1ccc(-c2nnc(SCC(=O)N/N=C/c3cccs3)n2-c2ccc(C)cc2)cc1	0.44 (inactive)	0.52
Oc1c(Br)cccc1/C=N/Nc1c(F)c(F)c(F)c(F)c1F	-1.2 (inactive)	-1.07
C=CCN(c1ccc(C(=O)Nc2cc(C)cc(C)c2)cc1)S(C)(=O)=O	-0.5 (inactive)	-0.78
COCCn1c(=NC(=O)c2ccccc2[N+](=O)[O-])sc2cc(S(C)(=O)=O)ccc21	-0.84 (inactive)	-0.91
CC(=O)Nc1ccc(SCC(=O)Nc2ccccc2Oc2ccccc2)cc1	-0.06 (inactive)	-0.09
Cc1nnnn1/C(=C\c1ccccc1)C(=O)OCC(=O)N1CC2(C)CC1CC(C)(C)C2 (stereo not drawn)	-1.27 (inactive)	-0.83
Cc1ccc(S(=O)(=O)N2CCC(C(=O)N[C@@H](C)C(=O)NCc3ccco3)CC2)cc1	1.22 (inactive)	0.16
CC(C)NC(=S)N1CCN(C(c2ccccc2)c2ccccc2)CC1	-1.16 (inactive)	-1.01
COC(=O)c1c(NC(=O)CN2C(=O)NC(CCc3ccccc3)C2=O)sc2c1CCCCC2 (stereo not drawn)	0.43 (inactive)	0.79
CC(=O)NS(=O)(=O)c1ccc(NC(=O)C2C3C=CC(C3)C2C(=O)O)cc1 (stereo not drawn)	-0.71 (inactive)	-0.47
Cc1cccc2cc(CN(Cc3cccs3)C(=S)NCc3ccco3)c(=O)[nH]c12	-0.84 (inactive)	-0.86
Cc1nc2scc(-c3cccs3)c2c(=O)n1N	0.14 (inactive)	-0.79
O=[N+]([O-])c1cccc(S(=O)(=O)N2CCCCCC2)c1	0.38 (inactive)	-0.08
O=C(Cc1ccc(-c2ccccc2)cc1)NC(c1ccccc1)c1ccccc1	-0.71 (inactive)	-0.45
Cc1ccc(C)c(NC(=O)CCC(=O)NNC(=O)c2cccs2)c1	0.52 (inactive)	-0.15
CS(=O)(=O)Nc1ccc(C(=O)N2CCCC2)cc1	8.85 (active)	8.64
CCC(C)C(=O)Nc1cc([N+](=O)[O-])ccc1Cl (stereo not drawn)	0.25 (inactive)	-0.26
